Key:
Assay in all cases: DAPPL (digital affinity profiling via proximity ligation, sequencing); 10 mM Tris-HCl pH 7.5, 50 mM NaCl, 1 mM DTT, 4% glycerol, room temperature, 30 min; GST-TFs on glutathione beads, 16-mer random dsDNA library, 0.1% formaldehyde crosslink after washing; high values mean tight binding
Details in all cases: protein: recombinant; tags: N-terminal GST; dsDNA, one strand shown
ELK4 = biological target: T1, ELK4 (Homo sapiens, UniProt P28324-2 1-405)
T1 sequence: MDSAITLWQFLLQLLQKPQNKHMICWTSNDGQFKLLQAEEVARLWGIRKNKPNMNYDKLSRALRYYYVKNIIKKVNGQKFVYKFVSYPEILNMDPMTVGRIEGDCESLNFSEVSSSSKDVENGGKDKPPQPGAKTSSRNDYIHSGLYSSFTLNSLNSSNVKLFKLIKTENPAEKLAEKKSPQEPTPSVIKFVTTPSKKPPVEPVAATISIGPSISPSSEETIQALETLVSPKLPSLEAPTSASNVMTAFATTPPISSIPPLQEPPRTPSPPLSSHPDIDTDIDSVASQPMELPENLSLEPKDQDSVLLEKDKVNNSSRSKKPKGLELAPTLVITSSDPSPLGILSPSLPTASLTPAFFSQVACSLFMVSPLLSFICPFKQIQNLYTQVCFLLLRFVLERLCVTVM
In short: (§1)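 GST fusions of human transcription factors were expressed in yeast and captured with glutathione beads. Once given DNA barcodes and pooled alongside a tag-only sample, they were incubated for 30 min at room temperature with 200 nmole of a random double-stranded 16-mer DNA library in Tris/NaCl/DTT/glycerol buffer, then washed, crosslinked (0.1% formaldehyde), proximity-ligated, PCR-amplified and sequenced on an Illumina NextSeq500. The binding signal of each hexamer is its read frequency for a factor divided by its frequency for the tag-only sample.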

ELF3 = biological target: T2, ELF3 (Homo sapiens, UniProt P78545 1-371)
T2 sequence: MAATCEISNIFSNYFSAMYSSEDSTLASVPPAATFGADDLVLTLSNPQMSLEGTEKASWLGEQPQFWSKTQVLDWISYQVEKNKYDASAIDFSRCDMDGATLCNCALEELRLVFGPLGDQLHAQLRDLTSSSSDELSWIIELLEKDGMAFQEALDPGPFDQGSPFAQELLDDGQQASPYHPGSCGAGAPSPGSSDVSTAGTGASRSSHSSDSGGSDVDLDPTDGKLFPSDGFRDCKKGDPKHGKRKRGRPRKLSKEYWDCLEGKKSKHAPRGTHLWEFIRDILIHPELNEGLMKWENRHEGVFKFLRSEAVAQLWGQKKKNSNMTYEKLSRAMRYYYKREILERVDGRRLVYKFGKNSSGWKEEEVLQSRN
In short: as §1

ETV7 = biological target: T3, ETV7 (Homo sapiens, UniProt Q9Y603 1-341)
T3 sequence: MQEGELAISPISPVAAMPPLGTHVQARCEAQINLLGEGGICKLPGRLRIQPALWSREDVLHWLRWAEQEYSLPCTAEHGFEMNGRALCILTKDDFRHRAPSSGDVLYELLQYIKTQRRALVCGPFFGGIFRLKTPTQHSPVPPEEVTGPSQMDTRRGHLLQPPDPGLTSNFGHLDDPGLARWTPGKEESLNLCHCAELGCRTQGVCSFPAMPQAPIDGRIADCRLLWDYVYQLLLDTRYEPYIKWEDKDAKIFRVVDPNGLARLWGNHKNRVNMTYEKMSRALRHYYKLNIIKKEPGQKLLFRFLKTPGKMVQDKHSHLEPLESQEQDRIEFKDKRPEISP
In short: as §1

ELF5 = biological target: T4, ELF5 (Homo sapiens, UniProt Q9UKW6-2 1-255)
T4 sequence: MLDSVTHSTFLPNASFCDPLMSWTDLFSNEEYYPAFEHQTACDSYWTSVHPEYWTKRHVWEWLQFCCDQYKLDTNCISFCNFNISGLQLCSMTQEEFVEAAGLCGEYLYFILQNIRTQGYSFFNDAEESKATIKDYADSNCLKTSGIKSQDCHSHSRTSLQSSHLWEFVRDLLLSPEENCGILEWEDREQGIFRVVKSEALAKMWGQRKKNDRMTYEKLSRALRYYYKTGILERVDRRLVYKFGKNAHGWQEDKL
In short: as §1

ETV2 = biological target: T5, ETV2 (Homo sapiens, UniProt O00321 1-342)
T5 sequence: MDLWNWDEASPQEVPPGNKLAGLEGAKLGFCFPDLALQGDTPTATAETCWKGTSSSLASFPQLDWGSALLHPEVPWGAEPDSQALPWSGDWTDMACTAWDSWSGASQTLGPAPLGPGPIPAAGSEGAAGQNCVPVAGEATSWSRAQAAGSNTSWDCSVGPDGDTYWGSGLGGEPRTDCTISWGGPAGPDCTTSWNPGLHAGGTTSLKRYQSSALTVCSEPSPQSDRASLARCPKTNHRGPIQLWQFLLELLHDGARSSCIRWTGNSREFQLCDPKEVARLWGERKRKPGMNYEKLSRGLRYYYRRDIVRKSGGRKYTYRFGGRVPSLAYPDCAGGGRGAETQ
In short: as §1

CRX = CRX (Homo sapiens, UniProt O43186 1-299)
Chain of CRX (O43186 whole entry): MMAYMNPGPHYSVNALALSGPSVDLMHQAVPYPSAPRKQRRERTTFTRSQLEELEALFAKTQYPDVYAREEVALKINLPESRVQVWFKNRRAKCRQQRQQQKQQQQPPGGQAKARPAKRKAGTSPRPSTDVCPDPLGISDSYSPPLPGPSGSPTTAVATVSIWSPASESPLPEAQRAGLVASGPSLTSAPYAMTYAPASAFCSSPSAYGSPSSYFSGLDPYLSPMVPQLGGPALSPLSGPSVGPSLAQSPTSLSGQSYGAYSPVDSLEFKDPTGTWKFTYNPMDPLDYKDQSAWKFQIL
In short: as §1

Sequence	binding signal (ELK4)	binding signal (ELF3)	binding signal (ETV7)	binding signal (ELF5)	binding signal (ETV2)	binding signal (CRX)
GCGCGC	1.1 fold enrichment (6-mer frequency, TF over GST control)	1.05 fold enrichment (6-mer frequency, TF over GST control)	1.05 fold enrichment (6-mer frequency, TF over GST control)			
TGCCAA	1.06 fold enrichment (6-mer frequency, TF over GST control)	1.17 fold enrichment (6-mer frequency, TF over GST control)	1.01 fold enrichment (6-mer frequency, TF over GST control)	1.1 fold enrichment (6-mer frequency, TF over GST control)		
AAGGCA	1.03 fold enrichment (6-mer frequency, TF over GST control)		1.05 fold enrichment (6-mer frequency, TF over GST control)	1.05 fold enrichment (6-mer frequency, TF over GST control)		
CGGCCT	1.13 fold enrichment (6-mer frequency, TF over GST control)	1.03 fold enrichment (6-mer frequency, TF over GST control)	1.23 fold enrichment (6-mer frequency, TF over GST control)			
TGGACC	1.03 fold enrichment (6-mer frequency, TF over GST control)	1.19 fold enrichment (6-mer frequency, TF over GST control)	1.03 fold enrichment (6-mer frequency, TF over GST control)			
GCTGCC	1.2 fold enrichment (6-mer frequency, TF over GST control)		1.04 fold enrichment (6-mer frequency, TF over GST control)	1.09 fold enrichment (6-mer frequency, TF over GST control)		
ACCACC	1.16 fold enrichment (6-mer frequency, TF over GST control)	1.21 fold enrichment (6-mer frequency, TF over GST control)		1.07 fold enrichment (6-mer frequency, TF over GST control)		
CCGCTG	1.2 fold enrichment (6-mer frequency, TF over GST control)	1.01 fold enrichment (6-mer frequency, TF over GST control)	1.16 fold enrichment (6-mer frequency, TF over GST control)	1.03 fold enrichment (6-mer frequency, TF over GST control)		
ACATGG	1.22 fold enrichment (6-mer frequency, TF over GST control)	1.17 fold enrichment (6-mer frequency, TF over GST control)	1.08 fold enrichment (6-mer frequency, TF over GST control)	1.1 fold enrichment (6-mer frequency, TF over GST control)		
ATGCCG	1.15 fold enrichment (6-mer frequency, TF over GST control)			1.13 fold enrichment (6-mer frequency, TF over GST control)		
ACCACA	1.13 fold enrichment (6-mer frequency, TF over GST control)	1.02 fold enrichment (6-mer frequency, TF over GST control)		1.09 fold enrichment (6-mer frequency, TF over GST control)		
TTGCCG	1 fold enrichment (6-mer frequency, TF over GST control)	1.09 fold enrichment (6-mer frequency, TF over GST control)	1.22 fold enrichment (6-mer frequency, TF over GST control)	1.07 fold enrichment (6-mer frequency, TF over GST control)		
CCGATG	1.07 fold enrichment (6-mer frequency, TF over GST control)	1.11 fold enrichment (6-mer frequency, TF over GST control)	1.1 fold enrichment (6-mer frequency, TF over GST control)			
GTCTTG	1.02 fold enrichment (6-mer frequency, TF over GST control)		1.19 fold enrichment (6-mer frequency, TF over GST control)			
AAAGCG	1.25 fold enrichment (6-mer frequency, TF over GST control)	1.14 fold enrichment (6-mer frequency, TF over GST control)	1.11 fold enrichment (6-mer frequency, TF over GST control)	1.07 fold enrichment (6-mer frequency, TF over GST control)	1.06 fold enrichment (6-mer frequency, TF over GST control)	1.14 fold enrichment (6-mer frequency, TF over GST control)
CATCGC	1.14 fold enrichment (6-mer frequency, TF over GST control)		1.11 fold enrichment (6-mer frequency, TF over GST control)	1.03 fold enrichment (6-mer frequency, TF over GST control)		
GGTTTT	1.03 fold enrichment (6-mer frequency, TF over GST control)	1.14 fold enrichment (6-mer frequency, TF over GST control)	1.1 fold enrichment (6-mer frequency, TF over GST control)	1.12 fold enrichment (6-mer frequency, TF over GST control)	1.2 fold enrichment (6-mer frequency, TF over GST control)	1.19 fold enrichment (6-mer frequency, TF over GST control)

Sequence	binding signal (ELK4)	binding signal (ELF3)	binding signal (ETV7)	binding signal (ELF5)	binding signal (ETV2)	binding signal (CRX)
ATGGTG	1.17 fold enrichment (6-mer frequency, TF over GST control)	1.07 fold enrichment (6-mer frequency, TF over GST control)		1.02 fold enrichment (6-mer frequency, TF over GST control)		
CATCCA	1.07 fold enrichment (6-mer frequency, TF over GST control)					
TGGTGC	1.14 fold enrichment (6-mer frequency, TF over GST control)		1.07 fold enrichment (6-mer frequency, TF over GST control)	1.02 fold enrichment (6-mer frequency, TF over GST control)		
GCCCCA	1.06 fold enrichment (6-mer frequency, TF over GST control)					
CCACAC	1.04 fold enrichment (6-mer frequency, TF over GST control)					
CATACG	1.07 fold enrichment (6-mer frequency, TF over GST control)	1.07 fold enrichment (6-mer frequency, TF over GST control)		1.06 fold enrichment (6-mer frequency, TF over GST control)		
TCAACA	1.03 fold enrichment (6-mer frequency, TF over GST control)	1.12 fold enrichment (6-mer frequency, TF over GST control)		1 fold enrichment (6-mer frequency, TF over GST control)		
GCCCAC	1 fold enrichment (6-mer frequency, TF over GST control)	1.03 fold enrichment (6-mer frequency, TF over GST control)				
CCACCT	1.21 fold enrichment (6-mer frequency, TF over GST control)	1.3 fold enrichment (6-mer frequency, TF over GST control)		1.09 fold enrichment (6-mer frequency, TF over GST control)		
GGGTTC	1 fold enrichment (6-mer frequency, TF over GST control)	1.02 fold enrichment (6-mer frequency, TF over GST control)		1.1 fold enrichment (6-mer frequency, TF over GST control)		
GTCCCA	1.13 fold enrichment (6-mer frequency, TF over GST control)	1.08 fold enrichment (6-mer frequency, TF over GST control)	1.13 fold enrichment (6-mer frequency, TF over GST control)	1.12 fold enrichment (6-mer frequency, TF over GST control)		
AGCAAC	1.12 fold enrichment (6-mer frequency, TF over GST control)		1.1 fold enrichment (6-mer frequency, TF over GST control)	1.07 fold enrichment (6-mer frequency, TF over GST control)		
TGCTGC	1.22 fold enrichment (6-mer frequency, TF over GST control)	1.11 fold enrichment (6-mer frequency, TF over GST control)	1.1 fold enrichment (6-mer frequency, TF over GST control)	1.16 fold enrichment (6-mer frequency, TF over GST control)		
TGGTCA	1.04 fold enrichment (6-mer frequency, TF over GST control)	1.1 fold enrichment (6-mer frequency, TF over GST control)				
CCATGC	1.13 fold enrichment (6-mer frequency, TF over GST control)	1.18 fold enrichment (6-mer frequency, TF over GST control)	1.1 fold enrichment (6-mer frequency, TF over GST control)	1.03 fold enrichment (6-mer frequency, TF over GST control)		
CGCCCG	1.09 fold enrichment (6-mer frequency, TF over GST control)	1.14 fold enrichment (6-mer frequency, TF over GST control)	1.08 fold enrichment (6-mer frequency, TF over GST control)	1.16 fold enrichment (6-mer frequency, TF over GST control)		
